# An excerpt weighted towards active compounds, which were near 4% of everything screened.
# RecA splice inh – Mtb RecA intein splicing inhibitors, primary screen, biochemical, fluorescence, HTS; inhibition, % (test concentration not listed); 0.75% of 290,000 active; cell-free RecA intein splicing; in the data active means inhibition above about 30%;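 further: 0% = vehicle wells and 100% = reference inhibitor control wells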
# UGM FP inh – M. tuberculosis UGM enzyme inhibitors, primary screen, biochemical, fluorescence polarization, single point; purified UGM, fluorescence polarization probe displacement; inhibition, % at 10 µM; 0.06% of 320,000 active; in the data active means inhibition above about 10%, passing the limit was not always enough
# Target sequence (P9WIQ1 whole entry, looked up): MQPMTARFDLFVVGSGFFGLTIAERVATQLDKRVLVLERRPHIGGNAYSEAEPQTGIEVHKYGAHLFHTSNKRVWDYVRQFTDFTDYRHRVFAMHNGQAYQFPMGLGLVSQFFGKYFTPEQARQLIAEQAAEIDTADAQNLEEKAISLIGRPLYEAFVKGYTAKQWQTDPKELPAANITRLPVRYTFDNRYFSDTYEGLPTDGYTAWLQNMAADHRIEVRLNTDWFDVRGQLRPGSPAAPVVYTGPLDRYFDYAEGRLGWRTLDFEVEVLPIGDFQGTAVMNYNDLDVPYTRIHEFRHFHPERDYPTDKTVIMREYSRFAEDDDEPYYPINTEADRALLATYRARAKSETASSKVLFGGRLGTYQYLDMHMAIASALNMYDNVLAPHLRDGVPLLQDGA
# Mtb FBA inh – Mtb FBA enzyme inhibitors, primary screen, biochemical, fluorescence, strain H37Rv; purified M. tuberculosis FBA, fluorescence read-out; inhibition, % at 1 µM; 2.3% of 360,000 active; in the data active means inhibition above about 27%;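 further: 0% = vehicle and 100% = reference inhibitor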
# Mtb betalactam – beta-lactam sensitization of Mtb H37Rv, H37Rv. M. tuberculosis H37Rv growth with meropenem, percent inhibition. inhibition, % at 25 µM. 0.27% of 330,000 active; call rule not given here;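 further: growth measured after seven days incubation then overnight dye step; 0% = bacteria only wells and 100% = bacteria with antibiotic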
# GDH-TPI counter – GDH-TPI coupling enzyme inhibitors, primary screen, artefact control for M. tuberculosis FBA inhibitor project, biochemical, absorbance, full deck; 1.2% of 360,000 active; GDH-TPI coupled enzyme counterscreen, NADH absorbance; AID 588335, 2011; inhibition, % at 4.8 µM; in the data active means inhibition above about 30%;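 further: 0% = DMSO wells and 100% = wells lacking the enzyme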
# Rv3671c inh – Rv3671c serine protease inhibitors, primary screen, biochemical, fluorescence polarization, M. tuberculosis H37Rv; P9WHR9; inhibition, % at 5.96 µM; 0.048% of 320,000 active; AID 2606, 2010; in the data active means inhibition above about 38%;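 further: extracellular domain of Rv3671c used as enzyme; 0% = enzyme with DMSO and 100% = no enzyme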
# * marks the source's active call; other numbers are inactive results; i = inactive; x = not tested or not shown; + = active, no number.
SMILES,RecA splice inh,UGM FP inh,Mtb FBA inh,Mtb betalactam,GDH-TPI counter,Rv3671c inh
CCCc1cc2nnc(SCC(=O)N(C)C3CCCCC3)n2c(N)n1,1.7,0.9,-0.9,8.1,3.8,-3.6
Cn1c(C(C#N)C(=O)c2ccco2)nc2ccccc21 (stereo unspecified),1.1,-1.0,3.6,94.1,32.8*,-2.0
CN1C2CCC1/C(=C/c1ccccn1)C(=O)/C2=C\c1ccccn1,x,-0.2,-3.1,99.1,45.8*,-0.2
CC(C)[C@H](N)C(=O)N1CCC(C(=O)N[C@@H](Cc2ccccc2)C(=O)NCc2ccc(F)cc2)CC1,-1.1,1.2,-0.1,-6.3,2.2,-0.8
Cc1cc([N+](=O)[O-])nn1Cc1ccc(C(=O)N/N=C/c2ccc(N(C)C)cc2)cc1,4.1,3.4,-6.1,-10.4,40.5*,3.3
O=C(NC1=NCCS1)c1ccc(Cl)cc1,-0.7,0.3,-2.6,9.5,5.5,4.0
COc1ccc(-c2csc(C(C)(NC(C)=O)c3ccccc3)n2)cn1 (stereo unspecified),x,x,6.8,x,0.9,x
COc1ccc2[nH]c(=O)c(CN(Cc3ccco3)Cc3nnnn3Cc3ccccc3)cc2c1,-4.3,4.1,9.7,-7.8,4.9,-17.7
Cc1cccn2c(=O)c3cc(C(=O)NCc4ccccc4)c(=N)n(CCCN4CCOCC4)c3nc12,x,x,124.7*,x,5.6,x
CCOc1ccc(C(=O)N2CCN(CC(=O)N3CCCC3)CC2)cc1OCC,x,-0.7,1.0,-6.3,12.5,-5.2
O=C(COC(=O)c1ccco1)Nc1nc2ccc([N+](=O)[O-])cc2s1,0.2,1.7,1.6,-4.0,33.8*,-7.9
Cc1cc(C)c(C#N)c(SCc2[nH]nc3c2C(c2ccc(F)cc2)C(C#N)=C(N)O3)n1 (stereo unspecified),31.8*,0.9,0.2,-2.7,4.6,-4.0
COc1cnc(-c2ccccn2)nc1NC(C)C,-8.7,0.0,46.5*,75.2,0.9,1.2
O=C(N/N=C/C=C\c1ccccc1[N+](=O)[O-])c1ccccn1,0.5,-0.7,-0.6,57.0,12.4,2.3
CC(/C=C/c1ccccc1)=N\Nc1nc2c(c(=O)[nH]c(=O)n2C)n1CCO,-1.8,-0.3,x,0.6,x,-1.0
COc1ccc(C(=O)Nc2ccc(F)cc2F)cc1OC,0.8,-1.7,-0.1,-1.6,-1.6,13.0
CCOC(=O)c1ccc2nc(NC(=O)c3ccco3)sc2c1,0.6,0.0,21.9,51.0,36.5*,-20.0
Cc1c(C(c2cccc(O)c2)c2c(C)n(C)n(-c3ccccc3)c2=O)c(=O)n(-c2ccccc2)n1C,-1.3,2.3,-1.4,4.3,10.0,0.5
CCOC(=O)c1nn(-c2ccccc2)c(=O)c2c(N)scc12,x,1.8,-11.7,0.9,15.1,-14.6
CN(C)CCNc1ncnc2c1sc1nc(N3CCOCC3)c3c(c12)CC(C)(C)SC3,-0.6,-3.1,5.0,9.5,28.3,-9.8
O=C(c1ccccc1)c1cnc(Nc2ccccc2Cl)s1,6.7,3.3,0.8,3.5,30.8*,-3.5
COC(=O)C1=CN(CCCN2CCCC2=O)C=C(C(=O)OC)C1c1ccccc1C(F)(F)F,i,-1.0,122.6*,-5.4,21.9,-6.7
O=C(NCCc1ccccc1)c1cc2sccc2n1Cc1ccccc1,0.7,-1.8,156.2*,8.6,4.2,0.8
CCOC(=O)c1sc2nc(CC(=O)OC)nc(NCCN(CC)CC)c2c1C,-0.3,-2.0,132.0*,-10.7,23.9,5.8
CCCN(C(=O)CSc1n[nH]c(-c2ccc(OC)cc2)n1)c1c(N)n(Cc2ccccc2)c(=O)[nH]c1=O,2.0,-3.1,1.6,-6.5,5.5,5.2
SMILES,RecA splice inh,UGM FP inh,Mtb FBA inh,Mtb betalactam,GDH-TPI counter,Rv3671c inh
COc1ccc2c(c1)c1ncn(CCCN3CCOCC3)c(=O)c1n2C,3.3,2.3,170.0*,x,9.4,-6.8
CCOC(=O)c1c(N)n(Cc2ccc(OC)cc2)c2nc3ccccc3nc12,-38.1,x,x,x,x,x
COC(=O)c1ccc(C(=O)OC)c(N)c1,-95.3,2.4,x,-1.4,x,1.9
COc1cc2occc2c2oc(=O)ccc12,-0.3,-0.5,-1.0,16.6,14.3,-13.9
CCN(CC)c1ccc(/C=N\NC(N)=O)cc1,-4.9,1.0,26.3,6.7,48.1*,-1.9
CC(=O)Oc1ccc2cc(-c3ccccc3)c(=O)oc2c1,-145.0,-0.3,158.0*,-4.4,6.3,-8.9
COc1ccc(/C=C/C(=O)Nc2nc(N)n(-c3ccccc3)n2)cc1,7.5,-0.3,-2.5,6.6,33.5*,4.8
CCOc1ccc(S(=O)(=O)N2CCC(C(=O)NC3CCCCC3)CC2)cc1,-0.4,3.8,-1.2,-3.2,-0.7,-4.1
Cc1ccc(F)c(S(=O)(=O)NC(=O)C2(C)CCN2C(=O)c2sccc2C)c1 (stereo unspecified),x,x,-4.2,x,10.6,x
CC(Sc1ccc(S(=O)(=O)N2CCCCCC2)cn1)C(N)=O (stereo unspecified),x,x,-0.9,x,4.2,x
CCc1cc(=O)oc2c3c(cc(OCC(=O)NC4CC4)c12)OC(C)(C)CC3,x,0.4,+,-6.4,18.6,10.4
O=C(Nc1c(Br)cc2c(c1Br)Cc1ccccc1-2)C(Cl)Cl,x,x,-2.8,x,5.2,x
CCOc1ccc2[nH]c(=O)c(=O)[nH]c2c1,x,1.5,3.4,-2.3,34.8*,3.0
N#Cc1cccc(OC(=O)C2CCN(C(=O)c3ccc(F)cc3)CC2)c1,x,x,0.6,x,4.4,x
COC(=O)C1=CN(CC2CCCO2)C=C(C(=O)OC)C1c1cccc(O)c1 (stereo unspecified),-121.5,0.9,195.5*,0.6,3.1,0.2
Nc1nc(NC(=O)/C=C\C(=O)O)nn1-c1ccccc1,-0.3,-2.9,2.1,1.7,1.6,-1.9
COc1cccc(/C=N/NC(=O)c2cc3c(OC)c(OC)ccc3[nH]2)c1OC,-1.2,x,-3.1,x,33.0*,x
Cc1ccc(NC(=O)COC(=O)C2CCN(c3ccc(C(F)(F)F)cn3)CC2)cc1,x,3.1,2.3,-4.5,2.5,-2.5
CCCCCNS(=O)(=O)c1cc2c3c(c1)CCC(=O)N3CCC2,-1.6,2.0,-10.8,-3.8,-7.7,-0.1
Cc1ccc(NCN2C(=O)C3C4C=CC(C4)C3C2=O)cc1 (stereo unspecified),1.3,1.1,7.7,9.6,-4.2,2.2
Cc1cc(C)nc(SCC(=O)c2ccc(O)cc2O)n1,6.2,7.1,-1.5,-4.1,50.5*,-0.4
CCOc1ccc(C(=O)N/N=C/c2ccc(SC)cc2)cc1,1.4,-0.1,-4.6,-4.0,12.5,1.6

# Compound activity from PubChem BioAssay.
